High-throughput results from PubChem.
esBAF inh – blocks esBAF chromatin remodeling in mouse ES cells; Bmi1-luciferase knock-in reporter, 24 h; 100% = twice the neutral-well signal; 350,000 compounds, 2% hits; AID 602393; reporter increase, % at 12.5 µM; in the data active = activation above about 40%; inconclusive = no clear call, values can overlap the other calls;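 note: 0% = median of the plate's neutral control wells and 100% = double that signal; a rise in the Bmi1 reporter signal indicates esBAF inhibition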
Wnt bcat act – activates Wnt/beta-catenin signaling in a reporter cell assay; activator, plate reader; 300,000 compounds, 1.2% hits; activation, % at 9.35 µM; AID 743398; in the data active = activation above about 30%, passing the limit was not always enough; inconclusive = no clear call, values can overlap the other calls;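 note: 0% = neutral control wells and 100% = positive control wells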
HSF1 inh – HSF1 inhibition; NIH3T3-HGL HSE-luciferase, MG132-induced, luminescence 8 h; stronger effect = lower value; activity change, negative = inhibition, % at 7.5 µM (by protocol); 300,000 compounds, 0.77% hits; AID 2098;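 active = more than half of replicate wells show activity change below -50%, luminescence cut by over half; inconclusive = some wells, but at most half, below -50%; inactive = no replicate well below -50%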;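 note: luciferase reports HSF-1 transcriptional activity via heat shock element; 0% = median of DMSO wells and -100% = zero luminescence signal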
MITF act – increases MITF-driven TRPM1 promoter luciferase signal; SK-MEL-5 TRPM1-promoter luciferase, 24 h; % of positive control, neutral wells = 0; AID 588334; activation, % at 12.5 µM; 300,000 compounds, 0.75% hits;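 active = mean activation of at least 80% with every replicate also reaching 80%; inconclusive = mean reaches 80% but some replicate falls short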;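 note: 0% = neutral control wells and 100% = parthenolide positive control wells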
HSF1 activator – increases HSF-1 driven luciferase reporter signal; activation, % at 9 µM; NIH3T3-HGL HSF-1 luciferase reporter, MG132, 8 h; 100% = twice DMSO control signal; AID 504408; 300,000 compounds, 1.7% hits;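 active = mean replicate activation of at least 50% with a set share of replicates each reaching 50%; inconclusive = only one of those two conditions met; inactive = mean below 50% and too few replicates reaching it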;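 note: 0% = median of the neutral control wells and 100% = twice that signal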
Numbers without * were called inactive. Shown are actives, neighbours in structure and some others; about 3.8% of the full set was active somewhere.

Screening Cc1ccc(S(=O)(=O)N(C)C[C@H]2OCCCC[C@@H](C)Oc3ccc(NC(=O)Nc4ccccc4)cc3C(=O)N([C@@H](C)CO)C[C@@H]2C)cc1 returned esBAF inh -0.9.
Screening CO[C@H]1CN(C)C(=O)c2cc(NC(=O)NC(C)C)ccc2OC[C@H](C)NC[C@H]1C returned esBAF inh -1.5.
For COCCNc1oc(-c2ccc(C)cc2)nc1C#N the results were esBAF inh 65.3*, HSF1 inh 19.1, MITF act 66.0 and HSF1 activator 45.1.
Screening Cc1ccc(C(=O)CC(=O)c2ccccc2C)c(O)c1 returned esBAF inh 62.2*, Wnt bcat act 11.9, HSF1 inh 4.0, MITF act -9.1 and HSF1 activator 7.2.
For Cc1cccc(S(=O)(=O)NCCC(=O)OC(C)C(=O)NC(=O)NC2CCCCC2)c1 (configuration not stated) the results were esBAF inh 1.0, Wnt bcat act -1.2, HSF1 inh 21.2 and HSF1 activator 52.9*.
`O=C(Nc1ccc(Cl)cc1Cl)c1ccc(-c2ccccc2)cc1` gave Wnt bcat act 7.0, HSF1 inh 1.0, MITF act 9.8 and HSF1 activator -12.8.
For O=[N+]([O-])c1ccc(Sc2nc3ccccc3o2)c([N+](=O)[O-])c1 the results were esBAF inh -37.4, Wnt bcat act 3.8, HSF1 inh 193.9, MITF act -86.6 and HSF1 activator 230.3*.
Screening CCc1cc2cc(C(=O)N3CCN(c4ccccc4)CC3)sc2s1 returned HSF1 inh 5.6, MITF act -7.8 and HSF1 activator 9.8.
Screening C[C@@H]1CN([C@@H](C)CO)C(=O)c2cc(-c3ccc(F)cc3)cnc2O[C@H]1CN(C)Cc1cncnc1 returned esBAF inh -9.2.
`N#Cc1cc2cc3c(cc2nc1SCC(=O)N1CCCC1)OCCO3` gave esBAF inh 21.6, HSF1 inh -10.4, MITF act 87.1* and HSF1 activator -13.8.
Screening Cc1ccc(C(=O)NCCc2c[nH]c3ccccc23)s1 returned esBAF inh 55.7*, Wnt bcat act 29.5, HSF1 inh 25.5 and HSF1 activator 48.1.
Screening Cc1ccc(-c2csc(NC(=O)c3ccccc3Cl)c2C(=O)O)cc1 returned esBAF inh 20.2, Wnt bcat act 11.5, HSF1 inh -2.6, MITF act 2.8 and HSF1 activator 1.2.
For Cc1ccc(NC(=O)c2ccc(OCC3CCCO3)cc2)cc1Cl (configuration not stated) the results were esBAF inh 78.3* and Wnt bcat act 41.7*.
For Cc1cccc(C)c1NC(=O)CN1C(=O)NC(C)(CCc2ccccc2)C1=O (configuration not stated) the results were Wnt bcat act -0.4, HSF1 inh -90.6*, MITF act -0.5 and HSF1 activator -92.5.
For Cc1ccnc(N2CCCC(C(=O)Nc3ccc(C)c(C)c3)C2)n1 (configuration not stated) the results were esBAF inh 12.2, Wnt bcat act 7.0, HSF1 inh 25.3, MITF act -13.4 and HSF1 activator 59.8*.
For COc1ccc(-c2nnc(SCCc3ccccc3)n2N)cc1 the results were esBAF inh 12.6, Wnt bcat act 3.9, HSF1 inh 3.2, MITF act 17.9 and HSF1 activator 5.7.
Screening Cc1noc(C)c1NC(=O)N[C@@H]1C=C[C@H](CC(=O)Nc2ccccc2)O[C@H]1CO returned esBAF inh 2.1.
`Fc1ccc(-c2nnc(-c3ccc(Cl)cc3)o2)cc1` gave esBAF inh 2.8, Wnt bcat act 13.0, HSF1 inh 17.6, MITF act 63.7 and HSF1 activator 46.5.
For Cc1ccc(-c2nn(-c3ccccc3)cc2/C=N/O)cc1 the results were esBAF inh 14.0, Wnt bcat act 3.3, HSF1 inh -6.2, MITF act 91.7* and HSF1 activator -2.0.
COc1ccccc1CNC(=O)Cn1cccc1C(=O)c1ccccc1C was read as esBAF inh 43.2*, Wnt bcat act 4.5, HSF1 inh 9.8, MITF act 26.4 and HSF1 activator 19.3.
`C[C@@H]1CCCCO[C@H](CN(C)C(=O)Nc2ccc3c(c2)OCO3)[C@@H](C)CN([C@H](C)CO)C(=O)c2cc(NC(=O)NC3CCCCC3)ccc2O1` gave esBAF inh 1.0.
`COC(=O)c1c(-c2ccccc2)c[nH]c1C` gave esBAF inh 51.4*, Wnt bcat act 24.1, HSF1 inh 11.7, MITF act 59.3 and HSF1 activator 25.3.
For CC(C)NC(=O)N[C@H]1CC[C@H](CCNS(=O)(=O)c2ccc(Cl)cc2)O[C@@H]1CO the results were esBAF inh 3.6.
O=C(Nc1nccs1)c1ccc(-c2ccc(F)cc2)o1 was read as Wnt bcat act 37.4*, HSF1 inh 25.6, MITF act 141.8* and HSF1 activator 72.8*.
For Cc1cc2oc(=O)cc(CN3CCC(C)CC3)c2cc1Cl the results were esBAF inh 58.3*, Wnt bcat act 4.2, HSF1 inh 1.2, MITF act 23.9 and HSF1 activator 0.7.
O=c1c2cccc(Cl)c2nc2n1Cc1ccccc1-2 was read as Wnt bcat act 39.1*, HSF1 inh 13.3 and HSF1 activator 17.7.
COc1ccc(C(=O)/C=C/c2cn(CN3CCN(C)CC3)c3ccccc23)cc1 was read as esBAF inh 51.4* and MITF act 95.0*.
Screening COc1cc(C(=O)Nc2ccccc2NC(=O)c2cc(OC)c(OC)c(OC)c2)cc(OC)c1OC returned esBAF inh -0.6, Wnt bcat act -3.5, HSF1 inh -69.3* and HSF1 activator -73.2.
Screening Cc1noc(C)c1NC(=O)Nc1ccc2c(c1)C(=O)N([C@H](C)CO)C[C@H](C)[C@@H](CN(C)Cc1ccccc1)O2 returned esBAF inh -5.9.
`CC1=NNC(=O)/C1=C\c1cn(-c2ccccc2)nc1-c1ccc(F)cc1` gave esBAF inh 12.2, HSF1 inh 111.0, MITF act -91.6 and HSF1 activator 146.1*.
`CCOC(=O)COc1ccc(Br)cc1/C=C\c1[nH]c(=O)[nH]c(=O)c1[N+](=O)[O-]` gave Wnt bcat act -1.6, HSF1 inh 7.4, MITF act -17.4 and HSF1 activator 13.3.
For CCCc1cc(C(=O)NCCc2ccccc2)no1 the results were esBAF inh 50.4*, Wnt bcat act 28.8, HSF1 inh 12.6 and HSF1 activator 31.9.
`Cc1noc(C)c1S(=O)(=O)Nc1ccc2c(c1)C(=O)N([C@H](C)CO)C[C@H](C)[C@H](CN(C)Cc1ccncc1)O2` gave esBAF inh 5.4.
Screening Cc1ccc2nc(NCc3ccccc3)[nH]c2c1 returned esBAF inh -17.2, Wnt bcat act 20.0, HSF1 inh 146.4, MITF act 11.0 and HSF1 activator 233.3*.
`C[C@@H]1CN([C@@H](C)CO)C(=O)c2cc(-c3ccc(C#N)cc3)cnc2O[C@H]1CN(C)C(=O)Nc1ccccc1` gave esBAF inh 1.7.
For COc1ccc(NC(=O)N(C)C[C@@H]2Oc3ccc(NC(=O)CCN4CCOCC4)cc3C(=O)N([C@@H](C)CO)C[C@@H]2C)cc1 the results were esBAF inh 1.4.
For CCCn1c(-c2ccc[nH]c2=O)nc2cc(C)c(C)cc21 the results were Wnt bcat act 62.5*, HSF1 inh 26.2, MITF act 29.9 and HSF1 activator 14.8.
